Screening results: PubChem BioAssay, several laboratories
Rows were chosen to be rich in hits. Some 3.2% of all compounds tested hit in one or more screens of this group.
Rtt109 HAT inh: inhibitors of Candida albicans Rtt109/Vps75 histone acetyltransferase. purified Rtt109/Vps75, ThioGlo CoA-SH fluorescence, 4 h. inhibition, % at 34.9 µM. 330,000 compounds, 0.16% hits. AID 540336;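 active = inhibition of at least 50% in every replicate; inconclusive = best replicate reaches 50% inhibition but some replicates fall short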
Target sequence (Q5AAJ8 whole entry, looked up): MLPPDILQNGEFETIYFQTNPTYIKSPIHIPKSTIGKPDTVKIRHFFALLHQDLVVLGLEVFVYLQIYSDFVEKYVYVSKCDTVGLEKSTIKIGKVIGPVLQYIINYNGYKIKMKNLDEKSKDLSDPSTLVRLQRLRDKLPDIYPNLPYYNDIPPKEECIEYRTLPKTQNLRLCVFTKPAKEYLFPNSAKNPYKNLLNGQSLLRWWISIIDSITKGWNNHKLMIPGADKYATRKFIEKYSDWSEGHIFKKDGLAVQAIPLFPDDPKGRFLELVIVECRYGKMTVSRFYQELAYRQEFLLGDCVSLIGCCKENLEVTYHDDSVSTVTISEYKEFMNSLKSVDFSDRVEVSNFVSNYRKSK
SMARCA2 act: SMARCA2 function activation, primary screen; 370,000 compounds, 1% hits; activation, % at 9.1 µM; MG213 cells, MMTV-luciferase reporter, dexamethasone, overnight; AID 652017; in the data active = activation above about 7.8%;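 also: 0% = vehicle wells and 100% = reference activator wells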
dFosB activator: activators of mouse delta FosB homodimer. activation, % at 25 µM. purified delta FosB, TAMRA-CDK5 oligo fluorescence polarization; percent of positive-control signal above neutral wells. 340,000 compounds, 0.99% hits. AID 493131. P13346;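 active = mean activation above about 17%, with every replicate also reaching it, limit read from the data, passing the limit was not always enough; inconclusive = only one of the two conditions met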
CDK5 p35 inh: CDK5/p35 (human) kinase inhibition; inhibition, % at 10 µM; AID 488839; Recombinant CDK5/p35, ADP-Glo luminescence, 60 min; Q00535+Q15078; 330,000 compounds, 0.01% hits;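 active = highest replicate inhibition of at least 50% and at least 75% of replicates reaching 50%; inconclusive = only one of the two criteria met; inactive = both criteria failed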;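 also: plate controls were DMSO neutral control for no effect and GW8510 at 10 µM for full effect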
esBAF inh: inhibitors of esBAF chromatin remodeling in mouse ES cells. Bmi1-luciferase knock-in reporter, 24 h; 100% = twice the neutral-well signal. reporter increase, % at 12.5 µM. 350,000 compounds, 2% hits; in the data active = activation above about 40%; inconclusive = no clear call, values can overlap the other calls;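 also: 0% = median of the plate's neutral control wells and 100% = double that signal; a rise in the Bmi1 reporter signal indicates esBAF inhibition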
DYRK1A inh: inhibitors of rat Dyrk1A kinase; AID 504441; 310,000 compounds, 0.43% hits; Q63470; ADP-Glo luminescence, NFATc1 peptide; inhibition, % at 12.5 µM; in the data active = inhibition above about 50%;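 also: plate controls were vehicle with enzyme for no effect and no enzyme for full effect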
Starred values were filed as active, the others as inactive; ? = inconclusive; · = not tested or not shown.

SMILES	Rtt109 HAT inh	SMARCA2 act	dFosB activator	CDK5 p35 inh	esBAF inh	DYRK1A inh
Fc1ccc(OCc2cc(-c3ccccc3)no2)cc1	-2	4	-2	1	57*	-1
CCCN(C(=O)Cn1nc(C)c([N+](=O)[O-])c1C)c1c(N)n(Cc2ccccc2)c(=O)[nH]c1=O	3	-4	18*	0	·	-1
O=C(O)c1ccc(N/N=C2/CCCc3ccccc32)cc1	3	4	1	-1	59*	14
O=C(CSc1nc2ccccc2s1)c1ccc(O)cc1O	-4	1	13	1	51*	2
C/C(=N/Nc1ccc([N+](=O)[O-])cc1)c1ccc(C)cc1C	5	2	1	2	38	-3
O=S(=O)(c1cccs1)N1CCc2ccccc21	-6	-4	29*	-1	0	10
Cc1ccc2c(C)c(C(=O)Nc3cccnc3)oc2c1	-10	7	-21	-1	27	-2
COc1ccc(C(=O)CCc2ccccc2)cc1	-7	4	-1	2	48*	2
C[C@H]1CN([C@@H](C)CO)C(=O)c2cc(C#CC3CCCCC3)cnc2O[C@@H]1CN(C)C	·	·	·	·	-1	·
Cc1ccc(C(=O)Nc2cccc(-c3ccc(N4CCOCC4)nn3)c2)cc1[N+](=O)[O-]	-5	6	2	1	41*	4
COC1CCN(C(=O)C2CCC(=O)N(C3CCCCCC3)C2)CC1 (stereo unspecified)	-2	6	8	-2	56*	1
C[C@@H]1CN([C@H](C)CO)C(=O)c2cc(Br)cnc2O[C@@H]1CN(C)C(=O)c1ccc(F)cc1	·	·	·	·	-4	·
c1cc2c3c(cccc3c1)C(N1CCCCCC1)=N2	-61	0	-3	1	5	3
O=Cc1ccc(C(=O)OCC(=O)NC(=O)Nc2ccccc2F)cc1	2	·	-15	2	3	-1
Fc1ccccc1-c1nc(-c2ccccc2)no1	4	5	-1	1	-4	-7
COc1cccc(-c2sc3ccc(OC)cc3c2-c2ccc(OCCN3CCCC3)cc2)c1	4	·	-8	-2	-2	19
CCC(SC1=Nc2ccccc2C2=NC(CC(C)C)C(=O)N12)C(=O)Nc1ccc2c(c1)OCO2 (stereo unspecified)	8	-1	-6	-2	51*	3
Cc1cc2[nH]c(=O)c(=O)[nH]c2cc1S(=O)(=O)NC1CCC(C)CC1 (stereo unspecified)	2	-2	-1	1	2	-6
Clc1cccc(CNc2ccn3nc(-c4ccc(OCCN5CCOCC5)cc4)cc3n2)c1	·	-2	·	·	-3	·
Cc1cc(COc2ccccc2)oc1C(=O)O	8	3	-4	-1	51*	-10
CCOC(=O)C1CN(S(=O)(=O)c2ccc(OC)cc2)c2cc(CC(=O)OC)ccc2O1 (stereo unspecified)	-6	-3	-15	-1	-1	-8
c1ccc(CN2CCN(CCCNc3ccc4nnc(-c5ccccc5)n4n3)CC2)cc1	16	·	-24	-1	3	49
Cc1cccc(NC(=O)c2onc3c2CCCC3)c1C	0	4	4	0	51*	17
O=C(C[C@@H]1C[C@@H]2c3cc(NC(=O)Nc4ccc(C(F)(F)F)cc4)ccc3O[C@@H]2[C@@H](CO)O1)NC1CCCCC1	·	·	·	·	1	·
O=C(O)c1cccnc1Oc1ccccc1	-7	-1	3	0	·	1
SMILES	Rtt109 HAT inh	SMARCA2 act	dFosB activator	CDK5 p35 inh	esBAF inh	DYRK1A inh
O=C(NCCc1nnc2ccccn12)c1cccs1	6	1	5	1	28	-1
CCOC(=O)c1ccc(NC(=O)N2CCCCCC2)cc1	6	5	2	-1	17	5
CC1CCc2sc(NC(=S)NC(=O)c3ccccc3)c(C#N)c2C1 (stereo unspecified)	-6	1	-10	-2	58*	-2
CCC(C)(C)C(=O)Nc1nnc(CCc2ccccc2)s1	15	4	-5	1	62*	7
CCOc1ccc2oc(C(=O)Nc3ccc(C)cn3)c(C)c2c1	·	0	·	·	85*	·
Cc1cc(C)cc(C(=O)O/N=C(\N)c2ccc(Br)cc2)c1	2	-3	-1	0	10	3
FC(F)(F)c1ccccc1Cc1c(-c2cccc(Cl)c2)nc2ccc(Cl)cn12	·	6	·	·	56*	·
CCOC(=O)c1ccc(NC(=O)CSc2nc3ncccc3[nH]2)cc1	-2	0	-1	0	·	0
COC(=O)C(=Cc1ccc(-c2ccsc2C(=O)OC)o1)C(=O)OC	1	7.9*	3	0	·	4
COc1ccc(CN=C2Nc3ccccc3CS2)cc1	11	3	0	-1	61*	-7
O=C(c1ccco1)N1CCN(c2ccc(Cl)c(Cl)c2)CC1	-4	-2	-4	-3	44*	4
O=C(c1cc(COc2ccc(F)cc2Cl)on1)N1CCCCCC1	-5	4	1	0	95*	-2
COC(=O)[C@H]1C[C@@]2(O)CN(S(=O)(=O)c3ccc(C)cc3)C[C@@]2(OC(=O)NCC2CCCCC2)C[C@H]1C(=O)OC	·	-5	·	·	52*	·
Cc1ccc(S(=O)(=O)N[C@H]2CC[C@@H](CCn3cc(-c4cccnc4)nn3)O[C@@H]2CO)cc1	·	·	·	·	1	·
NS(=O)(=O)c1ccc(NC(=O)c2cc(-c3ccccc3O)n[nH]2)cc1	-9	1	-5	1	2	1
c1ccc(CSc2nnc(NC3=NCCCCC3)s2)cc1	·	5	-11	1	41*	-5
Cc1cc(C)c2nc(NCc3ccccc3O)sc2c1	3	4	0	0	45*	0
CCCNC(=O)C[C@@H]1CC[C@H]2[C@@H](COc3ccc(NC(=O)CC)cc3C(=O)N2C)O1	·	·	·	·	-4	·
C[C@H]1CN([C@@H](C)CO)C(=O)c2cc(C#CCN(C)C)cnc2O[C@@H]1CN(C)C(=O)c1ccc2c(c1)OCO2	·	·	·	·	0	·
CC1CCCCN1C(=O)CSc1nnc(-c2ccc(Cl)s2)o1 (stereo unspecified)	-9	3	-17	0	63*	5
C[C@@H]1CN([C@@H](C)CO)C(=O)c2cccc(NC(=O)C3CCCCC3)c2O[C@@H]1CN(C)Cc1ccc2c(c1)OCO2	·	·	·	·	-2	·
N/C(=N\OC(=O)Cc1cccs1)c1ccccc1	-2	2	-2	0	72*	1
CCOC(=O)c1sc(NC(=O)c2ccc(OC)cc2)nc1C	-8	-1	-7	-3	47*	-5
Cc1noc(C)c1NC(=O)Nc1cccc2c1O[C@@H](CN(C)S(=O)(=O)c1cn(C)cn1)[C@@H](C)CN([C@H](C)CO)C2=O	·	·	·	·	1	·
Cc1cc(Br)cc(C)c1OCC(=O)NNC(=O)c1cccs1	10	0	-1	0	4	6
c1ccc(CSc2ccc(-c3cccnc3)nn2)cc1	-9	4	-8	0	59*	·
CC(C)NC(=O)Nc1ccc2c(c1)C(=O)N(C)[C@@H]1CC[C@H](CC(=O)NCc3ccc(F)cc3)O[C@H]1CO2	·	·	·	·	-4	·
